Where “and” joins values, the source holds several entries; their conditions need not be identical. Equal values may be shown once. Records with an inconclusive call do not appear. Calls of active or inactive are those of the source. Unless noted, the call rests on the fitted dose curve; in most records, active means well fitted curve in the direction sought with a large enough effect; inconclusive means small, poorly fitted or top-dose-only effect, or another doubt; inactive means no such curve, though single readings can be large; an effect the other way counts as inactive or inconclusive.
Columns and labels:
[1] = molecular target: T1, Hexokinase-4 (Homo sapiens) + Glucokinase regulatory protein (Homo sapiens) (UniProt P35557+Q14397); assay: qHTS assay for inhibitors of recombinant human GCK-GKRP interaction: ADP-Glo assay (AID 743206); settings: ADP-Glo luminescence, 60 min; series mostly up to 76.9 µM;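 further: plate controls were DMSO plus enzyme for no effect and no enzyme for full effect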
T1 sequence (P35557 whole entry, looked up): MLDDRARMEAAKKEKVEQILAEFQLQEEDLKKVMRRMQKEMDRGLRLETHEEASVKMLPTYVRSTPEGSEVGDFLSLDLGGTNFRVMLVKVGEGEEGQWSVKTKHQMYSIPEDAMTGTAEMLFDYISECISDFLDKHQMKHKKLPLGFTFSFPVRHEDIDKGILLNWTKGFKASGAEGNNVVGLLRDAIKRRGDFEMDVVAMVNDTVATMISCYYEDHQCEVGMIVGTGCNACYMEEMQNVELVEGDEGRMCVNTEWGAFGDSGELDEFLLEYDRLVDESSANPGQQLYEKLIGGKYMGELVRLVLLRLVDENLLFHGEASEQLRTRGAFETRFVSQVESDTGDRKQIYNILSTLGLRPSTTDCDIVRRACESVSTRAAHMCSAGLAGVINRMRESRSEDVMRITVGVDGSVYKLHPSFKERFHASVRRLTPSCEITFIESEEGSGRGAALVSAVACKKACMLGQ
T1 sequence (Q14397 whole entry, looked up): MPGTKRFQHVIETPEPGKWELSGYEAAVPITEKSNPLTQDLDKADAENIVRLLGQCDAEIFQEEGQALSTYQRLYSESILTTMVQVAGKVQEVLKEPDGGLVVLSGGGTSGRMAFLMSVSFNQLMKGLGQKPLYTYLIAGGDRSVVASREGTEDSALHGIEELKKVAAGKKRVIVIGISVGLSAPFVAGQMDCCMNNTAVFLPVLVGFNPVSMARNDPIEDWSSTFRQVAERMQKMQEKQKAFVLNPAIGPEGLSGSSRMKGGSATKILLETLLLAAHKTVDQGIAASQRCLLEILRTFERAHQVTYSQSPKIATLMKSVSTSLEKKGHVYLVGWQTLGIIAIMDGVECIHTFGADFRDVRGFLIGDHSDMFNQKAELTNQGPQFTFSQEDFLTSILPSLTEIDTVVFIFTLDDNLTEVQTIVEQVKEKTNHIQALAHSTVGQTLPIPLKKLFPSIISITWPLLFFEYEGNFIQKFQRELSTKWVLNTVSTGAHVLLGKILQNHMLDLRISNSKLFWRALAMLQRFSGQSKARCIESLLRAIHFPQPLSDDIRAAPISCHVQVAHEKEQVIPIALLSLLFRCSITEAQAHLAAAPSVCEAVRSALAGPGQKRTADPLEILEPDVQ
In short: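 Pin-transferred compounds meet a 15 nM GST-GCK/15 nM FLAG-GKRP/2 uM S6P mix (dispense concentrations). ATP is then added to 0.4 mM final with 5 mM glucose, and the reaction runs 60 min at room temperature. ADP is quantified luminescently.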

[2] = molecular target: T1, Hexokinase-4 (Homo sapiens) + Glucokinase regulatory protein (Homo sapiens); assay: qHTS assay for inhibitors of recombinant human GCK-GKRP interaction: HTRF assay (AID 743207); settings: recombinant GCK-GKRP HTRF binding, 60 min, with sorbitol-6-phosphate; series mostly up to 57.5 µM;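 further: 0% = DMSO with GCK present and -100% = DMSO wells lacking GCK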
In short: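 HTRF read-out (ex 320 nm; 615/665 nm emission) after 60 min RT equilibration of 5 nM GST-GCK, 5 nM FLAG-GKRP, 2 uM S6P, compound and anti-FLAG/anti-GST detection antibodies; signal normalized between DMSO wells with and without GCK.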

[3] = qHTS Assay for Identifying Gametocytocidal Compounds (AID 743244); further: potency means the concentration at half of the fitted maximal effect;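 on max response: on the % scale 0 is the no-effect control and ±100 the full control effect; actives lower the fluorescent signal which means gametocytes are killed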; settings: P. falciparum 3D7 stage III-V gametocytes, alamarBlue, 72 h; max response: stronger effect = lower value
In short: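 P. falciparum 3D7 stage III–V gametocytes (20,000 cells/well) were exposed to compounds for 72 h at 37 °C, 5% CO2. AlamarBlue was then added for 24 h; decreased resorufin fluorescence (Ex 525/Em 598 nm) indicated loss of viability.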

[4] = qHTS profiling of the MIPE4 collection as inhibitors of Plasmodium falciparum (3D7) proliferation (AID 743344; call rule not given here;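 further: scaled between DMSO vehicle wells and 0.29 µM artemisinin as full inhibition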); settings: P. falciparum 3D7 in erythrocytes, SYBR Green DNA fluorescence, 72 h; at 28.5 µM (top of the series) unless noted
In short: (§1)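 Parasite DNA was quantified by SYBR Green I fluorescence (ex 485, em 535 nm) after overnight lysis in saponin/Triton buffer at room temperature. Cultures at 0.3% parasitemia and 2.5% hematocrit were first exposed to compound for 72 h at 37 C; signals were normalised to artemisinin (0.29 uM) and vehicle wells.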

[5] = qHTS profiling of the MIPE4 collection as inhibitors of Plasmodium falciparum (DD2) proliferation (Rep 2) (AID 743346; call rule not given here); settings: P. falciparum Dd2 in erythrocytes, SYBR Green DNA, 72 h; at 28.5 µM (top of the series) unless noted
In short: as §1

[6] = qHTS profiling of the MIPE4 collection as inhibitors of Plasmodium falciparum (HB3) proliferation (AID 743347; call rule not given here;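 further: plate controls were DMSO vehicle wells for no effect and artemisinin wells for full effect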); settings: P. falciparum HB3 in erythrocytes, SYBR Green DNA, 72 h; at 28.5 µM (top of the series) unless noted
In short: as §1

[7] = High-throughput drug toxicity screening in the BPDCN cell line Gen2.2 (AID 1224824; call rule not given here;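 further: cells exposed to compounds for 48 h before reading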); settings: Gen2.2 BPDCN cells; at 45.8 µM (top of the series) unless noted
In short: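 CellTiter-Glo luminescence after 48 h compound exposure of Gen2.2 cells; percent activity set with DMSO as 100% and bortezomib (9.2 uM final) as 0%. Cells seeded at 500 per well, RPMI + 10% FBS, 37 °C.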

[8] = High-throughput drug toxicity screening in the BPDCN cell line Cal-1 (AID 1224825; call rule not given here); settings: Cal-1 BPDCN cell viability, qHTS; at 45.8 µM (top of the series) unless noted
In short: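 CellTiter-Glo luminescence after 48 h compound exposure; percent activity scaled with DMSO as 100% and bortezomib (9.2 uM final) as 0%. Cal-1 cells seeded at 500/well in RPMI, 10% FBS, no phenol red.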

[9] = qHTS assay for measurement of the activity of small molecule inhibitors on Zika virus induced Caspase-3 activity in human iPSC derived neural progenitor cells (hNPCs) (AID 1224857); settings: hNPCs ZIKV-induced caspase-3/7, Caspase-Glo luminescence, 6 h; series mostly up to 45.7 µM; further: % of control where 0% means no effect; nearly all actives have a fitted effect of over 65% in size
In short: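 hNPCs seeded 350 cells/well, cultured 16–20 h; compounds added 1 h before ZIKV (2 FFU/cell), 37 C 6 h. Caspase-Glo 3/7 luminescence after 30 min RT; % inhibition from induction scaled to uninfected (0%) and infected (100%) wells.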

[10] = qHTS Screen of the MIPE 4.0 Collection Against Ewings Sarcoma (EW8) (AID 1259255); settings: EW8 Ewing sarcoma viability, CellTiter-Glo, 48 h; series mostly up to 45.8 µM; further: nearly all actives have a fitted effect of over 35% in size; further: potency means the concentration at half of the fitted maximal effect;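 on viability: 100% = DMSO-treated cells and 0% = medium-only wells without cells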
In short: (§2)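 Log-phase cells in RPMI with 5% FBS attached for 4 h, then received compounds as a titration for 48 h at 37C, 5% CO2. Viability was read by CellTiter-Glo luminescence and normalized to DMSO and no-cell wells.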

[11] = qHTS assay for cell viability of HEK293 cells (AID 743288); settings: ATP luminescence (CellTiter-Glo), 18 h; max response: stronger effect = lower value; further: on the % scale 0 is the no-effect control and ±100 the full control effect; nearly all actives have a fitted effect of over 50% in size
In short: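 ATP luminescence (CellTiter-Glo) reports metabolically competent cell number after parental HEK293 cells, 2,000/well, were treated with DMSO-dissolved compounds for 18 h at 37 C; reagent incubation 30 min, room temperature.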

[12] = qHTS assay for cell viability of the p53RE-bla HCT-116 cell line (AID 743292); settings: p53RE-bla HCT-116 viability, ATP luminescence, 16 h; series mostly up to 95 µM; further: on the % scale 0 is the no-effect control and ±100 the full control effect; nearly all actives have a fitted effect of over 55% in size
In short: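 Viability of compound-treated p53RE-bla HCT-116 cells is taken from ATP-dependent luciferase luminescence. Treatment lasts 16 h at 37 C after a 5 h settling period; detection follows 30 min at room temperature.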

[13] = qHTS profiling of the MIPE4 collection as inhibitors of Plasmodium falciparum (DD2) proliferation (AID 743345; call rule not given here); settings: P. falciparum Dd2 in erythrocytes, SYBR Green DNA, 72 h; at 28.5 µM (top of the series) unless noted
In short: as §1

[14] = qHTS Screen of the MIPE 4.0 Collection Against Ewings Sarcoma (RDES) (AID 1259252); settings: RD-ES Ewing sarcoma viability, CellTiter-Glo, 48 h; series mostly up to 45.8 µM; further: nearly all actives have a fitted effect of over 35% in size; further: potency means the concentration at half of the fitted maximal effect
In short: as §2

[15] = qHTS Screen of the MIPE 4.0 Collection Against Ewings Sarcoma (TC32) (AID 1259256); settings: TC32 Ewing sarcoma viability, CellTiter-Glo, 48 h; series mostly up to 45.8 µM; further: nearly all actives have a fitted effect of over 45% in size; further: potency means the concentration at half of the fitted maximal effect
In short: as §2

[16] = qHTS Screen of the MIPE 4.0 Collection Against Ewings Sarcoma (TC71) (AID 1259253); settings: TC71 Ewing sarcoma viability, CellTiter-Glo, 48 h; series mostly up to 45.8 µM; further: nearly all actives have a fitted effect of over 40% in size; further: potency means the concentration at half of the fitted maximal effect
In short: as §2

[17] = qHTS profiling for inhibitors of Plasmodium falciparum (3D7) proliferation (AID 743322; call rule not given here;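 further: infected erythrocytes exposed to compound for 72 h before lysis; 100% = DMSO vehicle wells and 0% = 0.29 µM artemisinin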); settings: P. falciparum 3D7 proliferation, at 28.7 µM (top of the series)
In short: as §1

[18] = qHTS profiling for inhibitors of Plasmodium falciparum (DD2) proliferation (AID 743323; call rule not given here); settings: at 28.7 µM (top of the series), lower = more inhibition
In short: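 P. falciparum Dd2-infected erythrocytes (0.3% parasitemia, 2.5% hematocrit) exposed 72 h at 37 C, 5% CO2. Lysis with SYBR Green, overnight at room temperature, fluorescence 485/535 nm; normalized to 0.29 uM artemisinin and DMSO.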

| Compound | Potency [1] | Potency [2] | Potency [3] | parasite growth, % of DMSO control [4] [%] | parasite growth, % of control (lower = inhibition) [5] [%] | growth, % of control [6] [%] | cell viability, % of control (lower = more cytotoxic) [7] [%] | viability (% of control) [8] [%] | Potency [9] | Potency [10] | max response [3] | max response [11] | Potency [12] | parasite growth remaining, % of DMSO control (lower = more inhibition) [13] [%] | Potency [14] | Potency [15] | Potency [16] | remaining parasite growth % (stronger effect = lower value) [17] [%] | activity, percent of control [18] [%] |
| --- | --- | --- | --- | --- | --- | --- | --- | --- | --- | --- | --- | --- | --- | --- | --- | --- | --- | --- | --- |
| COc1cc2nc(N3CCN(C(=O)c4ccco4)CC3)nc(N)c2cc1OC | inactive | inactive | 11.2 µM (active) | 4.68 | 8.89 | 2.87 | 8.89 | 5.38 | inactive | 18.7 µM (active) |  |  |  |  |  |  |  |  |  |
| O=c1c(-c2ccc(O)cc2)coc2cc(O)cc(O)c12 | inactive | inactive |  | 72.2 | 57.2 | 31.8 | 55.3 | 13.8 | inactive | inactive | 20.7% (inactive) and 7.37% (inactive) | -13% (inactive) and -14.1% (inactive) | inactive | 88.4 | 18.7 µM (active) | inactive |  |  |  |
| COc1nc(C)nc(Cl)c1NC1=NCCN1 | inactive | inactive |  | 89.8 | 92.6 | 98.4 | 136 | 97.7 | inactive | inactive | 0.253% (inactive) and 33% (inactive) |  |  |  | inactive | inactive | inactive |  |  |
| CN1CCC(=C2c3ccccc3CC(=O)c3sccc32)CC1 | inactive | inactive |  | 13.6 | 40.5 | 12.6 | 14.3 | 23.6 | inactive |  |  |  |  | 55.5 | 11.8 µM (active) | 16.6 µM (active) | 13.2 µM (active) |  |  |
| CN(C)CCOC(c1ccccc1)c1ccccc1 | inactive | inactive |  | 90.6 | 41.2 | 100 | 136 | 38.8 | inactive | inactive | -13.8% (inactive) and 10.9% (inactive) | -15% (inactive) | inactive |  |  |  |  | 85.5 | 32.1 |
| NCCc1cnc[nH]1 | inactive | inactive |  | 95.8 | 109 | 108 | 166 | 99.6 | inactive | inactive | 8.45% (inactive) and 33% (inactive) |  |  |  | 5.9 µM (active) | inactive |  |  |  |
| CC(C(=O)O)c1cccc(C(=O)c2ccccc2)c1 (configuration not stated) |  |  |  |  |  |  | 152 | 103 | inactive |  | 3.48% (inactive) and 27.8% (inactive) |  |  |  | 7.43 µM (active) | 14.8 µM (active) |  |  |  |
| COc1ccc(C2CNC(=O)C2)cc1OC1CCCC1 (configuration not stated) | inactive | inactive |  | 109 | 116 | 98.4 | 170 | 117 | inactive | inactive | 8.29% (inactive) and 32.6% (inactive) |  |  | 101 | inactive | inactive | inactive |  |  |
| CC12CC3CC(C)(C1)CC(N)(C3)C2 | inactive | inactive |  | 176 | 122 | 512 | 26.5 | 17.7 | inactive | inactive | 12.5% (inactive) |  |  |  | inactive | inactive | inactive |  |  |
| O=C1N(c2ccccc2)c2ccccc2C1(Cc1ccncc1)Cc1ccncc1 | inactive | inactive |  | 105 | 120 | 106 | 266 | 130 | inactive | inactive | -4.76% (inactive) and 23.2% (inactive) |  |  |  |  | inactive | 16.6 µM (active) |  |  |
| CN(C)C(=O)C(CCN1CCC(O)(c2ccc(Cl)cc2)CC1)(c1ccccc1)c1ccccc1 |  |  |  |  |  |  | 71 | 12.1 | inactive | 16.6 µM (active) |  |  |  |  |  | 18.7 µM (active) | 20.9 µM (active) |  |  |
